In ChEMBL document CHEMBL4513216, “Probing the Open Global Health Chemical Diversity Library for Multistage-Active Starting Points for Next-Generation Antimalarials” (ACS Infect Dis, 2020):
The whole screen tested about 69,000 compounds, of which about 8,600 (12%) showed an effect of 50% or more. Shown is part of a subset that was picked to be rich in strong results.

What follows are compounds tested on Plasmodium berghei (assay: Screen against P. berghei liver stage (PbLuc), transformed with Luciferase, at 10uM). Conditions: tested at 10 uM.
Format: functional, HepG2

**Q.** For `Cc1cccc(CN2C[C@@H]3COC[C@]3(COc3ccc(C#N)cn3)C2)n1`, which INHIBITION is on record?
**A.** The INHIBITION was 6.8%.

**Q.** `O=C(c1coc(COc2cccc(F)c2)n1)N1CC[C@H](O)[C@@H](O)C1` was tested. Which INHIBITION did it give?
**A.** The INHIBITION was 6.8%.

**Q.** How did the INHIBITION turn out when `Cn1cc(CN2C[C@@H]3CN(Cc4ccoc4)CCO[C@@H]3C2)cn1` was run?
**A.** Its INHIBITION is 7.11%.

**Q.** How did the INHIBITION turn out when `Cc1c[nH]nc1C1CN(c2cnccn2)CCO1` (centres undefined) was run?
**A.** Its INHIBITION is 24.05%.

**Q.** How did the INHIBITION turn out when `CC(=O)N1CCCCC[C@@H]2[C@@H]1[C@H](c1cccc(F)c1)CN2C(=O)C1CC1` was run?
**A.** Its INHIBITION is 35.85%.

**Q.** With `Cc1ncsc1C(=O)NCc1ccnc(OCC(F)(F)F)c1` as the compound, how does the INHIBITION read?
**A.** The INHIBITION was 73.05%.

**Q.** How did the INHIBITION turn out when `Cc1ncsc1C(=O)OCC1CCN(c2ccccc2)C1` (centres undefined) was run?
**A.** Its INHIBITION is 89.4%.

**Q.** `Clc1ccc(OCCCN2CCOC(Cn3cncn3)C2)cc1` (centres undefined) was tested. Which INHIBITION did it give?
**A.** The INHIBITION was 66.2%.

**Q.** `Cc1[nH]c2ccccc2c1-c1ccnc(N[C@H](CO)CC(C)C)n1` was tested. Which INHIBITION did it give?
**A.** The INHIBITION was 56%.

**Q.** Which INHIBITION does the source give for `CC(=O)N1C[C@@H](F)[C@@H](OCc2nc3ccccc3o2)C1` here?
**A.** The INHIBITION was -15.6%.

**Q.** For `COCCN1CCCC2(CCN(c3ncnc(C)c3C)C2)C1=O` (centres undefined), which INHIBITION is on record?
**A.** The INHIBITION was 69.6%.

**Q.** For `Cn1cc(N2CC3(CCN(C(=O)c4cccn4C)CC3)OCC2=O)cn1`, which INHIBITION is on record?
**A.** The INHIBITION was 73%.

**Q.** Which INHIBITION does the source give for `c1ccc(CNc2ncc(CN3CCCN4CCC[C@H]4C3)cn2)cc1` here?
**A.** Its INHIBITION is 30.3%.

**Q.** With `CCc1cnc(CN(C(C)=O)C2CCN(CCN3CCCCC3)C2)o1` (centres undefined) as the compound, how does the INHIBITION read?
**A.** Its INHIBITION is 31.9%.

**Q.** `CCOc1ccnc(N2CCN(Cc3ncccc3C)CC2)n1` was tested. Which INHIBITION did it give?
**A.** Its INHIBITION is 27.9%.

**Q.** For `NC(=O)C1(c2cnccn2)CCCN1Cc1ccc(Cl)cc1` (centres undefined), which INHIBITION is on record?
**A.** The INHIBITION was -7.79%.

**Q.** How did the INHIBITION turn out when `O=C(NCC1CC1)c1cc(C2CC2)nc2onc(C3CCCNC3)c12` (centres undefined) was run?
**A.** Its INHIBITION is -3.11%.

**Q.** With `CCc1ccc(C(N)c2cccc(S(C)(=O)=O)c2)cc1` (centres undefined) as the compound, how does the INHIBITION read?
**A.** Its INHIBITION is 48.1%.

**Q.** With `Cc1cc(CN(CCO)Cc2cc(Br)ccc2F)no1` as the compound, how does the INHIBITION read?
**A.** The INHIBITION was 37.8%.

**Q.** With `O=C(c1ncccn1)N1CCC[C@]2(C[C@@H](Oc3ncccc3F)CO2)C1` as the compound, how does the INHIBITION read?
**A.** The INHIBITION was -2.17%.

**Q.** With `O=C(C1SCCc2sccc21)N1CC(O)C1` (centres undefined) as the compound, how does the INHIBITION read?
**A.** The INHIBITION was 6.33%.

**Q.** For `O[C@@]1(c2ccccn2)CC[C@H]2CN(Cc3cccc(Cl)c3Cl)C[C@H]21`, which INHIBITION is on record?
**A.** Its INHIBITION is 61.4%.

**Q.** How did the INHIBITION turn out when `Cn1ncc(NCc2cccc(F)c2)c(Cl)c1=O` was run?
**A.** The INHIBITION was -5.25%.

**Q.** With `Cc1nc(NCCCn2cccn2)c2c(n1)c(C)nn2C` as the compound, how does the INHIBITION read?
**A.** Its INHIBITION is 57.3%.

**Q.** How did the INHIBITION turn out when `CCc1noc(CN2CCN(C(=O)OC(C)(C)C)C(C)C2)n1` (centres undefined) was run?
**A.** The INHIBITION was 20.4%.

**Q.** `O=c1cccnn1CC1CN(c2ncc(F)cn2)Cc2nccn2C1` (centres undefined) was tested. Which INHIBITION did it give?
**A.** The INHIBITION was -3.33%.

**Q.** Which INHIBITION does the source give for `c1ccc(CN2CCc3c(COCc4ccncc4)cncc3C2)nc1` here?
**A.** The INHIBITION was 3.81%.

**Q.** With `Cc1cnc(C)c(N2CCC(Cc3ccccc3Cl)(C(=O)O)CC2)n1` as the compound, how does the INHIBITION read?
**A.** Its INHIBITION is 13.5%.

**Q.** With `CCO[C@H]1CN(C)C[C@@H]1NC(=O)c1cc(C)nc2c(C)c(C)ccc12` as the compound, how does the INHIBITION read?
**A.** Its INHIBITION is 35%.

**Q.** `CCn1cc(CN2CCCN(C(=O)c3sc(C)nc3C)CC2)cn1` was tested. Which INHIBITION did it give?
**A.** Its INHIBITION is 7.08%.

**Q.** With `CCC(=O)N1CCCN(Cn2nc(C)c(Br)c2C)CC1` as the compound, how does the INHIBITION read?
**A.** The INHIBITION was 56.1%.

**Q.** `CCCc1cc(CNC2CCN(c3nc4ccccc4s3)CC2)on1` was tested. Which INHIBITION did it give?
**A.** The INHIBITION was 67.8%.

**Q.** For `CC(C)C(=O)Nc1cccc(C(=O)Nc2ccccn2)c1`, which INHIBITION is on record?
**A.** Its INHIBITION is 8.99%.

**Q.** With `Cc1nc(Cn2c3c(ccc2=O)CC(N)CC3)cs1` (centres undefined) as the compound, how does the INHIBITION read?
**A.** The INHIBITION was 9.65%.

**Q.** With `CC(C)C(=O)N1CCN(Cc2ccccn2)CC2(CC(=O)N(C)C2)C1` (centres undefined) as the compound, how does the INHIBITION read?
**A.** Its INHIBITION is 5.04%.

**Q.** For `O=C([C@H]1C[C@H]2OCC[C@H]2N(C(=O)c2ccccn2)C1)N1CCCCO1`, which INHIBITION is on record?
**A.** Its INHIBITION is 22.2%.

**Q.** With `C[C@H]1CN(Cc2cnn(C)c2)C[C@@]12CCN(Cc1cccnc1)C2=O` as the compound, how does the INHIBITION read?
**A.** Its INHIBITION is 48.2%.

**Q.** How did the INHIBITION turn out when `O=C1N(CC2CC2)CCC12CCN(c1ncccn1)CC2` was run?
**A.** The INHIBITION was -2.6%.

**Q.** With `Nc1cc(N2CCCC(COc3ccc(F)cc3)C2)ncn1` (centres undefined) as the compound, how does the INHIBITION read?
**A.** The INHIBITION was 23.7%.

**Q.** `CC(C)N(C(=O)Cn1nnnc1CCc1ccccc1)C(C)C` was tested. Which INHIBITION did it give?
**A.** The INHIBITION was 37.7%.

**Q.** Which INHIBITION does the source give for `Cc1cnc(N2CCCn3c(nnc3Cn3cccn3)C2)nc1` here?
**A.** Its INHIBITION is 16.9%.

**Q.** `CC(C)CC(NC(=O)Nc1ccc(F)c(Cl)c1)C(=O)O` (centres undefined) was tested. Which INHIBITION did it give?
**A.** Its INHIBITION is -20.3%.

**Q.** With `COCc1cc(N2CCN(Cc3ccncc3)CC2)n2nccc2n1` as the compound, how does the INHIBITION read?
**A.** The INHIBITION was 48.5%.

**Q.** How did the INHIBITION turn out when `Cc1nn(C)c(N(C)C)c1CNCc1cccnc1-n1cncn1` was run?
**A.** Its INHIBITION is 26.1%.

**Q.** With `COc1ccnc(N2CCN(C(C)c3nc(C)no3)CC2)n1` (centres undefined) as the compound, how does the INHIBITION read?
**A.** The INHIBITION was 22.6%.

**Q.** How did the INHIBITION turn out when `Cc1ccc(CN2CCC3(C2)C(=O)N(CC(N)=O)c2ccccc23)s1` (centres undefined) was run?
**A.** The INHIBITION was 32.5%.

**Q.** How did the INHIBITION turn out when `Cc1ccc(N2CCN(Cc3ccccc3)C3(CCNCC3)C2=O)cn1` was run?
**A.** The INHIBITION was 8.31%.

**Q.** Which INHIBITION does the source give for `CC(C)C(=O)N1CCN(c2ncnc3cc4c(cc23)OCCO4)CC1` here?
**A.** Its INHIBITION is 2.69%.

**Q.** `CC(C)c1noc(CCC(=O)NCC2CCC(C(N)=O)CC2)n1` (centres undefined) was tested. Which INHIBITION did it give?
**A.** The INHIBITION was -21.8%.

**Q.** With `COc1ccccc1C1CNCCN1C(C)=O` (centres undefined) as the compound, how does the INHIBITION read?
**A.** Its INHIBITION is 9.98%.

**Q.** How did the INHIBITION turn out when `CC(=O)N1[C@@H](C(=O)NCC2CC2)C[C@@H]2CN(Cc3ccco3)C[C@@H]21` was run?
**A.** The INHIBITION was 11.6%.

**Q.** How did the INHIBITION turn out when `Cc1cc2n(n1)CC(CNCc1ccc(-n3ccnc3C)nc1)CN2` (centres undefined) was run?
**A.** Its INHIBITION is -13.575%.

**Q.** `COc1ccc(C(O)CN2CC(n3cc(C)cn3)C2)cc1` (centres undefined) was tested. Which INHIBITION did it give?
**A.** The INHIBITION was 57.2%.

**Q.** For `c1cncc(C[C@@H]2CC[C@H](CN3CCCOCC3)O2)c1`, which INHIBITION is on record?
**A.** The INHIBITION was -13.1%.
